Shown are actives, neighbours in structure and some others; about 3.2% of the full set was active somewhere.
PriA SSB inh: inhibitors of Klebsiella pneumoniae PriA binding to SSB C-terminal tail; 0.6% of 430,000 active; AlphaScreen SSBct-PriA binding, biotinylated peptide; inhibition, % at 33 µM; AID 1272365; in the data active means inhibition mostly above about 37%, no sharp cut-off; inactive means mostly below about 20%
Mtb FBA inh: inhibits M. tuberculosis FBA enzyme; P9WQA3; purified M. tuberculosis FBA, fluorescence read-out; inhibition, % at 1 µM; 2.3% of 360,000 active; AID 588726; in the data active means inhibition above about 27%
Target sequence (P9WQA3 whole entry, looked up): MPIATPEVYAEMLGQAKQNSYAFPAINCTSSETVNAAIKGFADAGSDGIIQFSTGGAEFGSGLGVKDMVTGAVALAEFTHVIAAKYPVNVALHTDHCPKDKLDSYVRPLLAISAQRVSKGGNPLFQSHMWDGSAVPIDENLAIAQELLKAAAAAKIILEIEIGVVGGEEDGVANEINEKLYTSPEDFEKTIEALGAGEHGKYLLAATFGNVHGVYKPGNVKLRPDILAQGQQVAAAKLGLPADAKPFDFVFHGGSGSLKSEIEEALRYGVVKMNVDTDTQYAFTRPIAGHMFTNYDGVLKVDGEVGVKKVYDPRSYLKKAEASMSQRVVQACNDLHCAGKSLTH
UGM FP inh: blocks M. tuberculosis UGM enzyme; P9WIQ1; purified UGM, fluorescence polarization probe displacement; inhibition, % at 10 µM; 0.06% of 320,000 active; AID 504406; in the data active means inhibition above about 10%, passing the limit was not always enough; inconclusive means no clear call, values can overlap the other calls
Rv3671c protease: inhibits the M. tuberculosis serine protease Rv3671c. P9WHR9. inhibition, % at 5.96 µM. 0.048% of 320,000 active; in the data active means inhibition above about 38%;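 further: extracellular domain of Rv3671c used as enzyme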
GDH-TPI counter-1: GDH-TPI coupled enzyme inhibition counter-screen; GDH-TPI coupled enzyme counterscreen, NADH absorbance; 1.2% of 360,000 active; inhibition, % at 4.8 µM; AID 588335; in the data active means inhibition above about 30%
Mtb bLac sens: beta-lactam sensitization of Mtb H37Rv; inhibition, % at 25 µM; 0.27% of 330,000 active; M. tuberculosis H37Rv growth with meropenem, percent inhibition;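 further: growth measured after seven days incubation then overnight dye step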
Mtb FBA confirm: confirmation of M. tuberculosis fructose-bisphosphate aldolase inhibitors; purified M. tuberculosis FBA, fluorescence read-out; shares compounds with Mtb FBA inh; inhibition, % at 1 µM; 78% of 5,600 active; in the data active means inhibition above about 27%
GDH-TPI counter-2: inhibits GDH-TPI coupling enzymes, flagging Mtb FBA hits; inhibition, % at 1 µM; shares compounds with Mtb FBA inh; 81% of 5,600 active; GDH-TPI coupled enzyme counterscreen, fluorescence; in the data active means inhibition above about 10%
GDH-TPI dose: inhibits GDH-TPI coupling enzymes in dose response; shares compounds with Mtb FBA inh; GDH-TPI coupled enzyme assay, fluorescence, artifact counterscreen; IC50, µM; 79% of 170 active; AID 652145
Hits are given with their value; - = inactive; ? = inconclusive; . = no result given; + = active, no number. Unless noted, how the calls were made is not given here.

SMILES | PriA SSB inh | Mtb FBA inh | UGM FP inh | Rv3671c protease | GDH-TPI counter-1 | Mtb bLac sens | Mtb FBA confirm | GDH-TPI counter-2 | others
Cc1cccc(C=NNC(=O)c2cccc(NC(=O)c3ccccc3)c2)n1 | - | . | . | . | . | . | . | .
CCOC(=O)CN1N=C(/C=C/c2ccccc2)CCC1=O | - | - | - | - | - | - | . | .
CCc1c(C(=O)NN=Cc2sccc2C)nnn1-c1nonc1N | - | . | . | . | . | . | . | .
Cn1cc(/C=C(\NC(=O)c2ccccc2)C(=O)NCCN2CCOCC2)c2ccccc21 | - | - | - | - | - | - | . | .
O=C(NN=Cc1cccs1)c1ccc2c(c1)OCO2 | - | . | . | . | . | . | . | .
CC(=O)c1ccc(-c2ccc(C(=O)NCC(c3ccco3)N(C)C)o2)cc1 (stereo not drawn) | - | 68 | - | - | 47 | - | - | -
CCCN1CCCc2cc(CCNS(=O)(=O)c3ccc(C)cc3)ccc21 | - | . | . | . | . | . | . | .
COc1ccc(NC(=O)c2cnc3sccn3c2=O)cc1 | - | - | - | - | - | - | . | .
Cn1c(=O)c2cc3ccc(Cl)cc3nc2n(C)c1=O | - | - | - | - | - | - | . | .
O=C(C[C@H](NCCc1ccccc1)C(=O)O)Nc1cccnc1 | - | . | . | . | . | . | . | .
C=CCn1c(-c2cccs2)nc2ccccc21 | - | 63 | - | - | - | - | 150 | 141
Cc1ccc2[nH]c3c(=O)n(CC(=O)NC4CC4)cnc3c2c1 | - | . | . | . | . | . | . | .
CCc1cc(=O)oc2cc(C)cc(OCC(=O)NCc3cccnc3)c12 | - | 72 | - | - | - | - | + | +
CCC1CCCCN1C(=O)COc1ccc2c3c(c(=O)oc2c1)CCC3 (stereo not drawn) | - | - | - | - | - | - | . | .
Cc1nc(-c2cccs2)sc1CNC(=O)c1ccc(=O)[nH]n1 | - | . | . | . | . | . | . | .
COc1ccc2cc(C#N)c(NC(C)C)nc2c1 | - | 55 | - | - | - | - | - | -
Cc1ccc2nc(-c3ccc(NC(=O)CN4CCN(C(=O)c5ccco5)CC4)cc3)sc2c1 | - | 46 | - | - | - | - | + | +
O=C(NCC1CCCO1)c1cc2c(=O)[nH]c3ccccc3c2s1 (stereo not drawn) | - | 35 | - | - | - | - | 53 | 55
O=C(NCC1CCN(Cc2cccs2)CC1)C(=O)Nc1ccc(C(F)(F)F)cc1 | - | . | . | . | . | . | . | .
COCCCn1c(C(=O)N2CCOCC2)cc2c(=O)n3cccc(C)c3nc21 | - | 72 | - | - | - | - | 55 | 43
NC1=NC(=O)/C(=C/c2ccc(C(=O)O)cc2)S1 | - | . | . | . | . | . | . | .
C=CCNC(=O)/C(C#N)=C/c1c(N2CCCCCC2)nc2ccccn2c1=O | - | 37 | - | - | - | ? | - | -
Cc1ccc(N=C2NC(=O)/C(=C/c3cccnc3)S2)cc1C | - | - | - | - | - | - | . | .
CCc1cc(=O)oc2cc(OCC(=O)N3CCC(C(=O)O)CC3)ccc12 | - | 27.1 | - | - | - | - | 73.7 | 70.9
CCCC(=O)Nc1ccc2oc(-c3cncc(Br)c3)nc2c1 | - | 40 | - | - | - | - | 172 | 132
SMILES | PriA SSB inh | Mtb FBA inh | UGM FP inh | Rv3671c protease | GDH-TPI counter-1 | Mtb bLac sens | Mtb FBA confirm | GDH-TPI counter-2 | others
Cc1c(NC(=O)c2cc3c(=O)n4ccccc4nc3n2C)c(=O)n(-c2ccccc2)n1C | - | . | . | . | . | . | . | .
O=c1[nH]c(N/N=C/c2ccccc2)nc2ccccc12 | . | 56 | - | - | - | - | - | -
COc1ccc(C(=O)NCC(=O)NN=Cc2ccco2)cc1OC | - | . | . | . | . | . | . | .
N#C/C(C(=O)NCc1ccco1)=C1/N=C(NC(=O)c2ccc(F)cc2)c2ccccc21 | - | . | . | . | . | . | . | .
CCOC(=O)N1CCN(C(=O)Nc2ccc3nc(C)c(C)nc3c2)CC1 | - | 43.0 | - | - | - | - | + | +
Cc1ccc2cc(C#N)c(NCCNC(=O)C3CCC3)nc2c1C | - | 52.5 | - | - | - | - | - | -
O=C(O)[C@@H]1CCCN1C(=O)COc1ccc2c3c(c(=O)oc2c1)CCC3 | - | 41.8 | - | - | - | - | 91.8 | 68.0
COc1c2ccoc2c(OC[C@@H](O)C(C)(C)O)c2oc(=O)ccc12 | - | - | - | - | - | - | . | .
C=CCn1cc(-c2ccccc2)cc(C#N)c1=O | - | 73 | - | - | - | - | - | -

Screens from PubChem BioAssay.
